ERK AVP inh – blocks ERK signaling stimulated by vasopressin; Potency, µM (top dose mostly 57.5 µM), for the others: at the highest dose activity, negative = inhibition, usual class: inhibitors; AID 995; HEK293-V1b, vasopressin-stimulated pERK AlphaScreen; hit rate 0.99% among 72,000; further: on the % scale 0 is the no-effect control and ±100 the full control effect; nearly all actives have a fitted effect of over 55% in size
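Phosphorylated ERK1/2 detected via AlphaScreen bead proximity in lysates of V1b-expressing HEK293 cells given 25 nM vasopressin for 5 min after 30 min compound exposure (37 °C). AC50 from Hill equation; basal DMSO 0%, vasopressin 100%.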
p53ts 39C kill – p53ts cell cytotoxicity, nonpermissive temperature. hit rate 1.5% among 130,000. Potency, µM (doses to about 46.1 µM), for inactives: at the top dose activity change, negative = cell killing, usual class: cytotoxic. H1299-p53A138V viability at 39C, ATP luminescence, 24 h; further: on the % scale 0 is the no-effect control and ±100 the full control effect; nearly all actives have a fitted effect of over 55% in size
IkB signaling – suppresses IkB signaling in ABC-DLBCL reporter cells; Potency, µM (doses to about 57.1 µM), inactives show top-dose IkBa stabilization activation; ABC-DLBCL IkBa-CBG/CBR dual luciferase ratio, 4 h; response scale: scaled: untreated 0%, proteasome inhibitor 100%; hit rate 0.04% among 110,000; AID 445; active means well fitted curve in the direction sought with a large enough effect in the signal ratio, not every such curve was filed as active; inconclusive means small, poorly fitted or top-dose-only effect, or a change in a side signal; the % refers to the signal ratio;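 further: the direction sought is a rising ratio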
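Curves were fitted separately to fusion (green), unfused (red) and ratio luminescence, then classed by r2, magnitude and activity. Cells: OCI-Ly3, 4 h compound plus doxycycline at 37C; 10 uM MG-132 defined full response.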
p53ts 32C tox – p53ts cell cytotoxicity, permissive temperature. H1299-p53A138V at 32C, ATP luminescence viability, 24 h. Potency, µM (titrated, usually from 46.1 µM), inactives show top-dose activity change, negative = cytotoxicity, hits mostly cytotoxic. hit rate 0.93% among 130,000. AID 924;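 further: 0% = DMSO and -100% = full killing by reference compound; nearly all actives have a fitted effect of over 55% in size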
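Cells: H1299 p53ts (A138V), 600/well, pre-incubated 16–30 h at 37C. Cpd up to 46 uM, 24 h, 32C. Readout: ATPlite luminescence, 20 min RT. Normalization: DMSO vs tamoxifen 100 uM. AC50 by Hill equation.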
Peg3 imprint – inducers of genomic imprint erasure in mouse ES cells; AID 1948; Potency, µM (series often up to 60.7 µM), inactives show top-dose activity change, positive = activation, most hits filed as activators; hit rate 0.02% among 110,000; mouse ES Peg3-LacZ reporter, beta-gal luminescence, 40 h
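Readout: BetaGlo luminescence (5 min, room temp) for LacZ from the normally silent maternal Peg3 allele in female Peg3LacZ-Neo ES cells. Cells 300/well, 40 h, 37C, 5% CO2. Data normalized per plate to negative controls.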
The depositor's hits bear a star; ? = inconclusive; · = not tested or not shown; [ ] = another dose, or the depositor's remark. In the library only some 2.3% were active in any assay of this set; here they are far more common. Unless noted, the call rests on the fitted dose curve; in most records, active means well fitted curve in the direction sought with a large enough effect; inconclusive means small, poorly fitted or top-dose-only effect, or another doubt; inactive means no such curve, though single readings can be large; an effect the other way counts as inactive or inconclusive. Potency means the concentration at half of the fitted maximal effect.

SMILES	ERK AVP inh	p53ts 39C kill	IkB signaling	p53ts 32C tox	Peg3 imprint
O=C1CCNc2cc3ccccc3cc21	-7%	16µM*	?	?	-31%
COc1ccc(NC(=O)CSc2nc(-c3ccccc3)nc3cc(=O)[nH]n23)cc1	·	9%	?	-3%	6%[10.9 µM]
CCCN(C(=O)c1cc2c(s1)-c1ccccc1OC2)c1ccccc1F	·	-11%	?	17%	-19%[10.9 µM]
Cc1ccccc1NS(=O)(=O)c1ccc2[nH]c3c(c2c1)CCCCC3	·	25µM*	?	9%	19%[10.9 µM]
O=S(=O)(c1ccc(SCCO)nc1)N1CCCC1	-15%	-4%	-1%	-8%	3%
c1ccc(C2=NN[C@@H]3c4ccccc4-c4ccccc4N3C2)cc1	?	-1%[9.22 µM]	0%[11.4 µM]	0%[9.22 µM]	-2%[10.9 µM]
COc1ccccc1C(=O)Oc1c(Sc2ccccc2)c(C)nn1-c1ccccc1	·	-22%	?	16µM*	-6%[10.9 µM]
CCOc1ccc(CCNc2cc(C)nc3ncnn23)cc1OCC	25µM*	-3%	2%	-10%	-13%
CCCCCCCCCCCCCCCC(=O)O[C@H](CC(=O)O)C[N+](C)(C)C	-16%	?	-1%	13µM*	-10%
COc1ccc(-c2cc(C(=O)N/N=C/c3ccc(O)cc3)[nH]n2)cc1	·	-27%	·	?	·
Cc1ccccc1S(=O)(=O)Cc1ccc(C(=O)N2CCN(c3cccc(C)c3C)CC2)o1	30%	13µM*	?	?	-34%
O=C(Nc1ccc2c(c1)nc1n2CCOC1)c1ccco1	?	?	?	7.9µM*	-30%
CC(=O)OC[C@@H]1O[C@H](C/C=N\O[C@@H](C)c2cn([C@H](CO)Cc3ccccc3)nn2)C=C[C@@H]1OC(C)=O	3%[11.5 µM]	8%[9.22 µM]	·	3%[9.22 µM]	·
Oc1[nH]c2ccccc2c1C=Nc1ccc2c(c1)OCCO2	20µM*	13µM*	?	?	-75%
Cc1cccc(OCC(O)Cn2c(=N)n(CCN3CCCCC3)c3ccccc32)c1 (stereo not drawn)	-11%	13µM*	?	-15%	-32%
COc1ccccc1Nc1c2c(nc3ccc(NC(=O)/C=C/c4cccc(OC)c4OC)cc13)CCCC2	·	-25%	?	-6%	-33%[10.9 µM]
C/C(Cl)=C/Cn1c(SC(C)C)nc2c1c(=O)[nH]c(=O)n2C	16µM*	-11%	-1%	4%	-14%
CC(=O)[C@]1(O)Cc2c(O)c3c(c(O)c2[C@@H](O[C@H]2C[C@H](N)[C@H](O)[C@H](C)O2)C1)C(=O)c1c(O)cccc1C3=O	·	·	·	·	-48%
O=C1c2ccccc2C(Nc2ccc3c(c2)OCO3)N1Cc1ccco1 (stereo not drawn)	25µM*	11%	-3%	5%	-26%
CCOC(=O)c1cnc2c(-c3ccccc3)cnn2c1N	-7%	7.9µM*	?	10µM*	-51%
CC(C)C(=O)NC(c1ccco1)c1ccc2cccnc2c1O (stereo not drawn)	?	4µM*	?	-19%	-31%
CCC(=O)Nc1nc(-c2ccccc2)ns1	·	13%	·	-10%	·
CC(C)[C@@H]1NC(=O)[C@H](CCCCN)NC(=O)[C@H](Cc2c[nH]c3ccccc23)NC(=O)[C@H](Cc2ccc(O)cc2)NC(=O)[C@H](C)N(C)C(=O)[C@H](Cc2ccccc2)NC1=O	-22%	11%	-3%	23%	·
CCCCOc1ccccc1C1CC(=O)Nc2ccc3ccccc3c21 (stereo not drawn)	·	?	?	19%	-10%[10.9 µM]
COc1ccc(NC(=O)CCCS(=O)(=O)c2nc(-c3ccccc3OC)cc(C(F)(F)F)n2)c(OC)c1	·	?	?	?	-19%[10.9 µM]
SMILES	ERK AVP inh	p53ts 39C kill	IkB signaling	p53ts 32C tox	Peg3 imprint
COc1ccc(/C=C/C(=O)Nc2ccc3nc(N4CCCCC4)cc(C)c3c2)cc1OC	·	?	?	?	1%[10.9 µM]
CCOc1cc2c(C#N)c(N3CCOCC3)nc(N)c2c(N)n1	16µM*	-12%	-1%	0%	-9%
COc1cc2ccccc2cc1C(=O)Nc1ccc(N2CCN(C)CC2)cc1	?	13µM*	0%	?	-25%
CCc1ccc(C2=CC(c3cccc(OC)c3OC)n3c(nc4ccccc43)N2)cc1 (stereo not drawn)	·	16µM*	?	10µM*	-12%[10.9 µM]
CCN1CCN(c2cc(C)c3cc(NC(=O)/C=C/c4cccc(OC)c4OC)ccc3n2)CC1	·	?	11%	?	-2%[10.9 µM]
COc1ccc2[nH]c3nc(SC(C)C)nnc3c2c1	-28%	10µM*	?	16µM*	-30%
O=C(c1ccc(N2CCOCC2)cc1)c1cccs1	-6%	7.9µM*	?	13µM*	-69%
CC(C)CO/N=C1/C[C@@H](O)[C@@H](O)[C@@H]2[C@@H]3C(=O)N(c4cccc(Oc5ccccc5)c4)C(=O)[C@H]3CC[C@H]12	16%[11.5 µM]	2%[9.22 µM]	·	-6%[9.22 µM]	·
Cc1cnc(CNc2ncnc3ccc(-c4ccccc4C(F)(F)F)cc23)cn1	-26%	-10%	11%[11.4 µM]	11%	-18%
CCN1CCN(c2cc(C)c3cc(NC(=O)c4cc(OC)cc(OC)c4)ccc3n2)CC1	·	2.5µM*	-5%	?	-12%[10.9 µM]
O=C(C1CCN(S(=O)(=O)c2cccc3cccnc23)CC1)N1CCN(c2ccc(Cl)cc2)CC1	7.9µM*	-11%	?	-1%	-30%
CO[C@H]1COC(=O)C/C=C\[C@H](C)[C@@H](OC)COC(=O)[C@@H](C)COC(=O)C/C=C\[C@@H]1C	-5%[11.5 µM]	0%[9.22 µM]	·	-1%[9.22 µM]	·
Cc1nn(-c2ccc(S(=O)(=O)O)cc2)c(O)c1N=Nc1ccc(-c2ccc(N=Nc3ccc4c(S(=O)(=O)O)cc(S(=O)(=O)O)c(N)c4c3O)c(O)c2)cc1O.[Cu].[Cu]	-25%[11.5 µM]	2%[9.22 µM]	-1%[11.4 µM]	-8%[9.22 µM]	-7%[10.9 µM]
CC(C)(C(=O)O)c1ccc([C@@H](O)CCCN2CCC(C(O)(c3ccccc3)c3ccccc3)CC2)cc1	-27%	·	-2%	·	·
CC(=O)OC(C(=O)c1ccccc1)c1ccccc1 (stereo not drawn)	7%	-9%	-2%	-7%[1.84 µM]	-5%
COc1ccc2nc3sc(C(=O)Nc4cc(Cl)c(OC)cc4OC)cc3cc2c1	·	6.3µM*	?	?	-5%[10.9 µM]
O=C(O)c1ccc2nc(-c3cc4cc(Cl)ccc4oc3=O)[nH]c2c1	·	-22%	?	-13%	-15%[10.9 µM]
CCn1c2ccccc2c2nnc(SCC(=O)c3ccccc3)nc21	20µM*	-5%	-8%	14%	-7%
Cc1ccccc1/C=C\C1=NCCN1	-8%	41%	7%	33%	·
COc1c(O)cc2c(c1O)C1OC(CO)C(O)[C@H](O)[C@H]1OC2=O (stereo partly drawn)	3%	1%	·	3%	7.9µM*
COc1ccc(/C=C/C(=O)c2cccs2)c(OC)c1	164%	5µM*	·	16µM*	-25%
COc1ccc(CCn2c(-c3ccco3)nc3ccccc3c2=O)cc1OC	10µM*	-27%	?	?	25%
